Source: PubChem BioAssay (National Center for Advancing Translational Sciences (NCATS))
Rango dissoc inh: qHTS Assay for Inhibitors of RanGTP induced Rango (Ran-regulated importin-beta cargo) - Importin beta complex dissociation. Snurportin-1 (Homo sapiens) + GTP-binding nuclear protein Ran (Homo sapiens) + Importin …. 0.071% of 340,000 active. Potency, µM (series often up to 46.1 µM), for the others: at the top dose activity change, negative = inhibition. Biochemical FRET Rango-importin beta, RanGTP-induced dissociation. AID 540253, 2011; also: potency is read from the fitted curve at half-maximal effect; % of control where 0% means no effect; nearly all actives have a fitted effect of over 45% in size
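FRET read at 45 min, room temperature: inhibitors block the CFP/YFP signal rise when RanGTP (0.6 uM Ran, 2 mM GTP, 0.2 uM RCC1) frees Rango (0.1 uM) from importin beta (0.25 uM). Pre-read after 5 min compound exposure flags interference.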
KCNH2 3.1 block: qHTS for Inhibitors of KCHN2 3.1: Mutant qHTS. Potassium voltage-gated channel subfamily H member 2, brain isoform KCNH2 3.1 (human). U2OS KCNH2 3.1, thallium flux FluxOr; hits give low values. activity change, % (tested at about 1.8 µM). 0.95% of 340,000 active. AID 720553, 2013;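 active = maximum activity change below -70%; inconclusive = maximum activity change from -70% to -50%; inactive = maximum activity change above -50%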;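 also: thallium influx rate constant from kinetic fluorescence after stimulation buffer; % is scaled to controls: 0 for no effect and ±100 for the full control effect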
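Normalized rate constant (relative to positive and negative DMSO controls) derived from a 2 min kinetic fluorescence read after stimulation; U2OS cells expressing the 3.1 isoform via virus at 1.77 x 10^8 /mL.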
CCT chaperon mod: High-Throughput Screening for Modulators of Cytosolic Chaperonin Activity; activity change, % (no concentration beside the values), hits read low; AID 651819, 2012; 0.3% of 360,000 active; purified chaperonin ATPase assay, HTRF ADP detection, 30 min; in the data active = activity change below about -30%; also: % is scaled to controls: 0 for no effect and ±100 for the full control effect
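Nucleotide hydrolysis assay: TRiC at 20–40 nM final (set by batch activity) with 10 uM ATP, 30 min at 37 °C, in presence of 76 uM compound. Detection by competitive ADP HTRF, 30 min ambient.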
KCNH2 WT inh: qHTS for Inhibitors of KCHN2 3.1: Wildtype qHTS | Voltage-gated inwardly rectifying potassium channel KCNH2 (Homo sapiens), Q12809 | U2OS, BacMam KCNH2, thallium flux FluxOr; hits give low values | activity change, % at 1.84 µM | 0.37% of 340,000 active;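 active = maximum activity change below -70%; inconclusive = maximum activity change between -70% and -50%; inactive = maximum activity change above -50%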; also: % is scaled to controls: 0 for no effect and ±100 for the full control effect
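U2OS cells were transduced with wild-type KCNH2 virus (2.03 x 10^8 / mL) for 4 h at room temperature, then cultured overnight at 37 C. Thallium flux was read with FluxOr dye. Rate constants were normalized to DMSO controls.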
Rango complex inh: qHTS Assay for Inhibitors of Rango (Ran-regulated importin-beta cargo) - Importin beta complex formation | Importin subunit beta-1 (Homo sapiens), Q14974 | Rango CFP/YFP FRET sensor + importin beta, 45 min | Potency, µM (highest dose often 92.2 µM), for the others: top-dose inhibition of complex formation | 0.031% of 340,000 active | AID 540263, 2011;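 also: potency is read from the fitted curve at half-maximal effect; 0% = DMSO wells and 100% = buffer wells lacking importin beta; nearly all actives have a fitted effect of over 15% in size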
Target sequence (Q14974 whole entry, looked up): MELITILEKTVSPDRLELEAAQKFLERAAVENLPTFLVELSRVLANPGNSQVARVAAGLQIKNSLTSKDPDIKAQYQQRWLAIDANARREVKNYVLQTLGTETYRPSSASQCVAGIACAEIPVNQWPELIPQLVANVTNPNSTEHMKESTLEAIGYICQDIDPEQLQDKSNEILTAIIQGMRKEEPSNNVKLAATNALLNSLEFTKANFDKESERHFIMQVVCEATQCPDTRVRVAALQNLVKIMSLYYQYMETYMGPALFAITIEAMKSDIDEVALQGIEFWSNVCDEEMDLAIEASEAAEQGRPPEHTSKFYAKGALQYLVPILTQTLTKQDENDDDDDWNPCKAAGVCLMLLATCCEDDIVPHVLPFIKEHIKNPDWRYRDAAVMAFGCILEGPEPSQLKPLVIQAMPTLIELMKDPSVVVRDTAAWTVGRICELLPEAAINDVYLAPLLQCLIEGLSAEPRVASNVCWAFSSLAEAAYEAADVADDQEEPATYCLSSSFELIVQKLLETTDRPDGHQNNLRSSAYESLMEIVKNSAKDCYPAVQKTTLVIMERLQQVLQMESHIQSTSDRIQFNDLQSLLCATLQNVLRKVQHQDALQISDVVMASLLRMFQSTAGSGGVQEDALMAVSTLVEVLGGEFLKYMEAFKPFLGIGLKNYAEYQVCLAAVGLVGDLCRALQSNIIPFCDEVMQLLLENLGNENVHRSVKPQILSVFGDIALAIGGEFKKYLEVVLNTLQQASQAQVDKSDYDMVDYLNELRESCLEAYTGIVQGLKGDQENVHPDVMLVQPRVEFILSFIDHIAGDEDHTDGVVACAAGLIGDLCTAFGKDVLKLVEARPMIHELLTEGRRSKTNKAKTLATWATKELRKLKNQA
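FRET biosensor (snurportin 1 IBB flanked by EYFP and cerulean), 50 nM, with compound 5 min, then 0.125 microM importin beta in PBS, 1 mM DTT, 0.02% Tween-20, 0.1% BSA. CFP/YFP ratio read after 45 min at room temperature; pre-read flags interference.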
Mm-Cpn inhibitor: Inhibitors of TCP-1 ring complex (TRiC) of Methanococcus maripaludis (MmCpn): qHTS; Chaperonin Mm-Cpn (Methanococcus maripaludis); purified Mm-Cpn ATPase, ADP Transcreener TR-FRET; Potency, µM (series often up to 76.9 µM), without a hit: at the top dose activity, negative = inhibition, usual class: inhibitors; 0.031% of 330,000 active; active = well fitted inhibition curve with a large enough effect; inconclusive = small, poorly fitted or top-dose-only effect; also: potency is read from the fitted curve at half-maximal effect; % is scaled to controls: 0 for no effect and ±100 for the full control effect; nearly all actives have a fitted effect of over 80% in size
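ATP (10 uM final) was added to archaeal chaperonin (25 nM final) after 10 min exposure to test compound at 37°C; after 30 min further incubation, ADP was detected by competitive TR-FRET.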
Active calls of the source: *; [ ] = another dose, or the depositor's remark. Sampled rows, rich in hits. Any-hit rate of the full collection: about 1.4%. Unless noted, calls follow the shape of the full dose curve.

CCC(C)(C)c1nnc(NC(=O)c2ccc([N+](=O)[O-])cc2)s1 was read as Rango dissoc inh -1%, KCNH2 3.1 block 16, CCT chaperon mod -3, KCNH2 WT inh 2, Rango complex inh 9% and Mm-Cpn inhibitor 1%.
Screening COc1cc(/C=C/C(=O)OCC(=O)N2CCCc3ccccc32)ccc1OCC#N returned Rango dissoc inh -18%, KCNH2 3.1 block -1, CCT chaperon mod 0, KCNH2 WT inh -5, Rango complex inh 7% and Mm-Cpn inhibitor -1%.
Screening O=c1oc2ccccc2c2c1C1O[C@](c3ccsc3)(Cc3ccccc31)O2 returned Mm-Cpn inhibitor -13%[15.4 µM].
`CC(/C=C/c1ccco1)=N\NC(=O)CNc1cccc(C)c1` gave Rango dissoc inh 20%, KCNH2 3.1 block -80*, CCT chaperon mod 1, KCNH2 WT inh -1, Rango complex inh 0% and Mm-Cpn inhibitor -2%.
`Cc1ccc(C(=O)CSc2nc(N)cc(=O)[nH]2)cc1` gave Rango dissoc inh 1%, KCNH2 3.1 block 1, CCT chaperon mod -3, KCNH2 WT inh -10, Rango complex inh -4% and Mm-Cpn inhibitor 1%.
CCOC(=O)C1CCN(C(=O)c2ccc(N(C)S(C)(=O)=O)cc2)CC1 was read as Rango dissoc inh 1%, KCNH2 3.1 block -19, CCT chaperon mod -1, KCNH2 WT inh -14, Rango complex inh -3% and Mm-Cpn inhibitor 2%.
For Cc1ccc(C)c(N2CCN(CCCNC(=O)Cn3cccc3C(=O)c3ccccc3C)CC2)c1 the results were Rango dissoc inh 2%, KCNH2 3.1 block -84*, CCT chaperon mod -2, KCNH2 WT inh -75*, Rango complex inh 3% and Mm-Cpn inhibitor -1%.
Cc1cccc(C)c1Nc1nnc(SCc2cn3cccc(C)c3n2)s1 was read as Rango dissoc inh 16%, KCNH2 3.1 block -179*, CCT chaperon mod 0, Rango complex inh 0% and Mm-Cpn inhibitor 0%.
Cc1ccnc(NCn2nnc3ccccc32)c1 was read as Rango dissoc inh 1%, KCNH2 3.1 block 4, CCT chaperon mod -2, KCNH2 WT inh -8, Rango complex inh 0% and Mm-Cpn inhibitor 3%.
`CCCn1c(N)c(N(CCOC)C(=O)c2ccc([N+](=O)[O-])cc2Cl)c(=O)[nH]c1=O` gave Rango dissoc inh -12%, KCNH2 3.1 block 2, CCT chaperon mod -2, KCNH2 WT inh 7, Rango complex inh -1% and Mm-Cpn inhibitor 1%.
CCCCCOc1ccc(CSC(=N)N)cc1[N+](=O)[O-] was read as Rango dissoc inh 1%, KCNH2 3.1 block -96*, CCT chaperon mod 2, KCNH2 WT inh 29, Rango complex inh 0% and Mm-Cpn inhibitor 0%.
Screening CCOc1ccc(NC(=O)N2CCC(n3nnc4ccccc43)CC2)cc1 returned Rango dissoc inh 13%, KCNH2 3.1 block -83*, CCT chaperon mod 0, KCNH2 WT inh inactive, Rango complex inh 0% and Mm-Cpn inhibitor 0%.
Screening COc1cccc(CN2CCC(N(CCc3ccccc3)Cc3ccccc3)CC2)c1OC returned Rango dissoc inh 6%, KCNH2 3.1 block -91*, CCT chaperon mod -1, KCNH2 WT inh 20, Rango complex inh 2% and Mm-Cpn inhibitor 2%.
For Cn1nc(C(=O)Nc2ccc(-n3cnnn3)cc2)c2ccccc2c1=O the results were Rango dissoc inh 5%, KCNH2 3.1 block 4, CCT chaperon mod 1, KCNH2 WT inh 4, Rango complex inh -2% and Mm-Cpn inhibitor 1%.
O=C1C2=C(C(=O)c3ccccc31)C1O[C@](c3ccsc3)(Cc3ccccc31)O2 was read as Mm-Cpn inhibitor 1%[15.4 µM].
Screening Cc1ccc(C(=O)N/N=c2\oc3ccccc3cc2C(N)=O)cc1 returned Rango dissoc inh 11%, KCNH2 3.1 block -28, CCT chaperon mod -30*, KCNH2 WT inh -9, Rango complex inh 1% and Mm-Cpn inhibitor -2%.
Screening CN(C)C(CNC(=O)c1cccc(S(=O)(=O)N2CCN(c3ccccc3)CC2)c1)c1ccccc1 (centres undefined) returned Rango dissoc inh 2%, KCNH2 3.1 block -9, CCT chaperon mod -46*, KCNH2 WT inh 15 and Rango complex inh 3%.
CCC(=O)Nc1c(C(=O)Nc2ccc3c(c2)OCCO3)oc2ccccc12 was read as Rango dissoc inh 19%, KCNH2 3.1 block 3, CCT chaperon mod -2, KCNH2 WT inh -14, Rango complex inh -8% and Mm-Cpn inhibitor -3%.
CCCCOc1ccc(CSC2=NCCN2)cc1[N+](=O)[O-] was read as Rango dissoc inh -2%, KCNH2 3.1 block inconclusive, CCT chaperon mod 0, KCNH2 WT inh 14, Rango complex inh 0% and Mm-Cpn inhibitor -1%.
`COC(=O)c1oc2ccccc2c1N` gave Rango dissoc inh 27%, KCNH2 3.1 block 0, CCT chaperon mod -3, KCNH2 WT inh 6, Rango complex inh 2% and Mm-Cpn inhibitor -2%.
O=C(Nc1ccnn1C1CCN(Cc2cccnc2)CC1)c1ccccc1Cl was read as Rango dissoc inh -9%, KCNH2 3.1 block -1, CCT chaperon mod -1, KCNH2 WT inh 24, Rango complex inh -3% and Mm-Cpn inhibitor 0%.
Screening COc1cc(Br)cc(C=Nc2cccc(C(F)(F)F)c2)c1O returned Rango dissoc inh inconclusive, KCNH2 3.1 block 5, CCT chaperon mod -31*, KCNH2 WT inh -2, Rango complex inh inconclusive and Mm-Cpn inhibitor 1%.
